Assay results as given in PubChem BioAssay.
Several values for one entry are separate records, joined by “and”; a condition that tells them apart may be missing. Equal entries are not always repeated. Activity calls are given as the source filed them.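 Rule for the calls, unless noted: active = thallium flux through the channel raised or lowered by more than 3 SD from vehicle-only wells, actives on both sides; inactive = the rest.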

Columns and labels:
[1] = tested on: Hepatitis C virus NS3 helicase; experiment: blockers of NS3h binding to DNA – biochemical, fluorescence polarization, NIH Clinical Collection, primary screen (AID 743270; call rule not given here); settings: NS3 helicase binding to Cy5-dT15 DNA, stronger effect = higher value, concentration not given here
[2] = target: Single-stranded DNA-binding protein (Escherichia coli (strain K12)) (UniProt P0AGE0); experiment: SSB-ssDNA binding inhibitors – biochemical, fluorescence polarization, NIH Clinical Collection, counter-screen for HCV NS3 helicase inhibitor project (AID 743271; in the data active = inhibition above about 28%); settings: E. coli SSB-DNA binding, stronger effect = higher value, concentration not given here
[3] = compounds distorting NS3 helicase fluorescence signal – biochemical, NIH Clinical Collection, artefact control for HCV NS3 helicase inhibitor project (AID 743272; call rule not given here;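 note: HCV NS3 helicase with a Cy5 labelled single stranded DNA probe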); settings: fluorescence interference counterscreen, HCV NS3 helicase assay; stronger effect = lower value
[4] = Wnt pathway potentiators raising nuclear beta-catenin – imaging, WNT3A-conditioned medium, mouse C2C12, NPC library, primary screen (AID 1117326; in the data active = nuclear beta-catenin stimulation mostly above about 4.2%, no sharp cut-off; inactive = mostly below about 10%); settings: stronger effect = higher value
[5] = stimulators of insulin release from INS-1E, primary screen, cell-based, 5 mM glucose, NPC library (AID 1117329;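 active = compound raises insulin release from rat beta cells at 5 mM glucose, no numeric limit stated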); settings: rat INS-1E insulin secretion, at 10 µM, stronger effect = higher value
[6] = growth inhibition of GSK3B-pretreated HCT116 cells – cell-based, CellTiter-Glo, 0.2 to 20 µM (AID 1117336;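 active = compounds lowering colon cancer cell viability after pretreatment blocking the GSK3B kinase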); settings: HCT116 viability after GSK3B inhibitor, at 20 µM, stronger effect = higher value
[7] = inhibition of endothelial tube formation, primary screen, imaging, VEGF stimulated, CD31 staining, tube area, NPC library (AID 1117340;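 active = compound that reduces growth-factor-driven endothelial tube area in a mixed cell culture, no cutoff stated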); settings: VEGF-stimulated ADSC/ECFC co-culture, at 10 µM, stronger effect = higher value
[8] = GLP1 release stimulators, primary, NCI-H716, NPC library (AID 1117341;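 active = compound raises GLP1 secretion from the human gut endocrine cells, with no numeric limit stated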); settings: NCI-H716 cells, at 10 µM, stronger effect = higher value
[9] = HCT116 colon cancer cell growth inhibition, primary screen, CellTiter-Glo luminescence, NPC library (AID 1117342;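 active = compounds that lower survival of HCT116 colon cancer cells in the luminescence readout, no numeric limit stated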); settings: at 20 µM (top of the series)
[10] = reduced SW480 viability measured with CellTiter-Glo, NPC library, primary (AID 1117343;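 active = compounds that lower viability of the colon cancer cells in the luminescence readout, with no numeric limit stated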); settings: CellTiter-Glo luminescence; at 20 µM (top of the series)
[11] = NPC library primary testing for decreased DLD-1 cell viability via CellTiter-Glo (AID 1117346;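 active = compounds that lower survival of DLD-1 colon cancer cells in the luminescence readout, no cutoff given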); settings: DLD-1 viability, CellTiter-Glo luminescence; at 20 µM (top of the series)
[12] = target: 6-phosphogluconate dehydrogenase, decarboxylating (Homo sapiens) (UniProt P52209); experiment: inhibition of human phosphogluconate dehydrogenase – biochemical, recombinant enzyme, NADPH absorbance, primary screen (AID 1159550;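 active = at least 20% inhibition of 6-phosphogluconate dehydrogenase activity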); settings: recombinant 6PGD, NADPH absorbance 341 nm; at 10 µM; stronger effect = higher value
Chain of 6-phosphogluconate dehydrogenase, decarboxylating (Homo sapiens) (P52209 whole entry, looked up): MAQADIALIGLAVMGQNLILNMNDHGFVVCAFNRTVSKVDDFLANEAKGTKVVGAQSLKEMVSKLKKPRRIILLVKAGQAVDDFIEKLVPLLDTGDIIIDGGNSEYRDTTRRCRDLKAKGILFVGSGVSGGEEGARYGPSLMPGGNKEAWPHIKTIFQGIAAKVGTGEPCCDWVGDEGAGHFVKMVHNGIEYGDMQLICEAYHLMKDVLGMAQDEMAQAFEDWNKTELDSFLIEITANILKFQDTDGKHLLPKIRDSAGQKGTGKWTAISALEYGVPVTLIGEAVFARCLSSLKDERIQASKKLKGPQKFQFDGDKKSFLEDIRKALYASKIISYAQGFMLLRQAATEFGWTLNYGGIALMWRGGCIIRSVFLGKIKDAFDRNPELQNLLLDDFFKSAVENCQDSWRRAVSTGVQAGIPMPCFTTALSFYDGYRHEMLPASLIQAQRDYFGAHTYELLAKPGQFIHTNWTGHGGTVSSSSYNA

[13] = EMT-state selective cytotoxicity in co-culture – imaging, PC-3E GFP, TEM4-18 mCherry, primary screen (AID 1345086;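 active = compounds killing one labelled cell type while sparing the other, by normalised counts and ratio limits, not self-fluorescent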;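 note: cells exposed to compound for 72 h before imaging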;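 for red/green cell ratio (normalised): normalised mesenchymal count divided by normalised epithelial count so high means epithelial killing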); settings: PC-3E GFP / TEM4-18 mCherry co-culture, imaging cell counts, at 1 µM
[14] = MELAS cybrid and Rieske KO viability enhancers – cell-based, MELAS cybrids, Rieske KO mouse fibroblasts, CellTiter-Glo, primary screen (AID 1508586;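 active = mean z-score across replicates of 1.96 or higher in either the MELAS or the Rieske mutant cell line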;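 note: z relative to plate mean and SD of compound and empty wells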); settings: low glucose
[15] = target: NAD(+) hydrolase SARM1 (Homo sapiens) (UniProt Q6SZW1); experiment: blocking NAD cleavage by SARM1 SAM-TIR – cell lysate, NAD-Glo luminescence (AID 1508614;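 active = compound whose remaining NAD level is above about 45 nM, limit read from the data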;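 note: higher remaining NAD means stronger inhibition of SARM1 NADase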); settings: SAM-TIR HEK293T lysate NADase, at 1 µM, stronger effect = higher value
Chain of NAD(+) hydrolase SARM1 (Homo sapiens) (Q6SZW1 whole entry, looked up, the tested form may be a part): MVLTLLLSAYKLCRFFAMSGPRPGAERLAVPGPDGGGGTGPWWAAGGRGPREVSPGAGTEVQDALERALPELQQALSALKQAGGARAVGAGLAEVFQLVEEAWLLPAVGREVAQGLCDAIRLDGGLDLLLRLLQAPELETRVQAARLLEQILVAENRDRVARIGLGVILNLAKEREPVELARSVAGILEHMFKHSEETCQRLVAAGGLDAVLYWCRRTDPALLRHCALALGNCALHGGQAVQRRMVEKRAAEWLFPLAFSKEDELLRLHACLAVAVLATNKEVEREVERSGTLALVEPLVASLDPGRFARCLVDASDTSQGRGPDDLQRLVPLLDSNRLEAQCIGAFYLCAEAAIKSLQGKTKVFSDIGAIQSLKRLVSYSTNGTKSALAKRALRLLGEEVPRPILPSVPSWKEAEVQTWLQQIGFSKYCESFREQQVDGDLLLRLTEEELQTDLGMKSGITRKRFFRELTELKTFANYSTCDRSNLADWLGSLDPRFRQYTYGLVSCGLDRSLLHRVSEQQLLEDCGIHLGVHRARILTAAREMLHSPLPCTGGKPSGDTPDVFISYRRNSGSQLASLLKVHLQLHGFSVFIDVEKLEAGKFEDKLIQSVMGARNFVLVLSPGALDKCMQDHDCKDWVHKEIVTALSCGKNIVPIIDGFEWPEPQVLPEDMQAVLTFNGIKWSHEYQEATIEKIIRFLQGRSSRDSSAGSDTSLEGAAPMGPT

[16] = target: Mitogen-activated protein kinase 7 (Homo sapiens) (UniProt Q13164); experiment: Gal4-ERK5 driven luciferase induction – cell-based, HTS, primary screen (AID 1508626;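 active = luciferase signal above three times the same-plate solvent-only control wells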;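 note: luciferase driven by Gal4-ERK5 fusion binding five Gal4 sites before minimal TATA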); settings: HeLa Gal4-ERK5 transactivation, 18 h, at 5 µM, stronger effect = higher value
Chain of Mitogen-activated protein kinase 7 (Homo sapiens) (Q13164 whole entry, looked up, the tested form may be a part): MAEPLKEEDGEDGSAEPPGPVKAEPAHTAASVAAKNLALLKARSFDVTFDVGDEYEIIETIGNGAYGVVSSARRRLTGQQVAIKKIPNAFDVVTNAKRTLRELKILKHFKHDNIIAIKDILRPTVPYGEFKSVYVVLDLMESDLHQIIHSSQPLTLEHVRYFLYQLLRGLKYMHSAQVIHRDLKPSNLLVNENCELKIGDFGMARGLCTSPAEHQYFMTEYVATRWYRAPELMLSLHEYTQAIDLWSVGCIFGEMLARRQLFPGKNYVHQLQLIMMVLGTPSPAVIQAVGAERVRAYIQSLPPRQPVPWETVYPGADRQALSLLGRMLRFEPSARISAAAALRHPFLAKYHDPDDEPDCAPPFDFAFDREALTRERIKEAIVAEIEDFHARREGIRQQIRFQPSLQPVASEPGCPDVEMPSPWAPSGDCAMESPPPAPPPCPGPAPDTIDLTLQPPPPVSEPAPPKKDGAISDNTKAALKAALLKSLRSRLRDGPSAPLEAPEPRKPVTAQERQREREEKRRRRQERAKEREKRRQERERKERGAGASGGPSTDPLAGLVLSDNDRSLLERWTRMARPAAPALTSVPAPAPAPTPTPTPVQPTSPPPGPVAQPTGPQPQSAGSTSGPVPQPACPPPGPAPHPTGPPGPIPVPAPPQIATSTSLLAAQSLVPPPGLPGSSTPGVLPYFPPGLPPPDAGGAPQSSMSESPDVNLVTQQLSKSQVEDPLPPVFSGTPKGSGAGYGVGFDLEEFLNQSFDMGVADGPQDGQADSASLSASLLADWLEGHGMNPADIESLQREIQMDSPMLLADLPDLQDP

F380Y = experiment: BK channel mutant inhibitors and activators – cell-based, U2OS BacMam, thallium flux, beta subunits, selectivity assay, profiling panel (AID 1259406); settings: U2OS BacMam BK variants, at 30 µM;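 note: initial slope of Thallos dye fluorescence rise after thallium is added; log ratio against the mean of 0.3% DMSO vehicle wells on the same plate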
F380Y/beta2Delta = experiment: as above; settings: U2OS BacMam BK variants, at 30 µM
[17] = target: Calcium-activated potassium channel subunit alpha-1 (Homo sapiens) + Leucine-rich repeat-containing protein 26 (Homo sapiens) (UniProt Q12791+Q2I0M4); experiment: as above; settings: U2OS BacMam BK variants, F380Y/Slo1WT/gamma1, at 30 µM
Chain of Calcium-activated potassium channel subunit alpha-1 (Homo sapiens) + Leucine-rich repeat-containing protein 26 (Homo sapiens) (Q2I0M4 whole entry, looked up, one chain of several): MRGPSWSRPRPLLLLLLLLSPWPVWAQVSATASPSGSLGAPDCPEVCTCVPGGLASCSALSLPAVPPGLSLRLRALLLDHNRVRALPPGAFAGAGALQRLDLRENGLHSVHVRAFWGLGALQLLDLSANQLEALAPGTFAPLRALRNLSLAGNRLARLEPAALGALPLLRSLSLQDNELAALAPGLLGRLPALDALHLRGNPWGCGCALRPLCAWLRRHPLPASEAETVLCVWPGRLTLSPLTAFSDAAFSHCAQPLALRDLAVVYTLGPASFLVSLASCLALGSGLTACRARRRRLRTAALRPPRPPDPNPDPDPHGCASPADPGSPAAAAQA

[18] = viability loss with induced miR-34 in A549 – imaging, A549 dox-inducible miR-34, nuclei and caspase counts, primary screen (AID 1347080;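 active = compounds whose cell count with miR-34 switched on is under 0.7 times the count with it off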); settings: A549 miR-34 inducible, Hoechst nuclei count, 48 h
[19] = MELAS cybrid survival, CellTiter-Glo 48 h, stronger effect = higher value
[20] = Rieske KO mouse fibroblast survival, CellTiter-Glo 72 h
[21] = stronger effect = lower value, cell number ratio, induced over uninduced
[22] = measured here: relative caspase fold change +Dox/-Dox
[23] = measured here: total cells with miR-34 induction, stronger effect = lower value
[24] = measured here: total cells without miR-34 induction

CCCN(CCC)S(=O)(=O)c1ccc(C(=O)O)cc1
0.78: normalised cell number ([13]; measured here: epithelial PC-3E GFP cell survival)
-0.203 and 0.258: z-score [14, 20]
-0.2%: nuclear beta-catenin stimulation ([4]; stimulation, at 2 µM)
inactive: inhibition [1] -3.18% | inhibition [2] -0.48% | fluorescence ratio [3] 0.94 | nuclear beta-catenin stimulation ([4]; at 10 µM) -1.3% | insulin secretion stimulation [5] 0.5% | viability decrease [6] -23.6% | tube area decrease [7] -14.2% | GLP1 secretion stimulation [8] -0.7% | inhibition of viability [9] 12.4% | viability decrease (inhibition) [10] 14.9% | viability decrease (inhibition) [11] -10.5% | inhibition [12] 0.15% | red/green cell ratio (normalised) ([13]; actives lie on both sides, counts scaled to control wells, 1 = unselective) 1.43 | z-score [14, 19] -0.112 and 0.174 | remaining NAD [15] 10 nM | luciferase signal [16] 80 AU | log fold change Tl+ flux (F380Y) -0.012 | log fold change Tl+ flux (F380Y/beta2Delta) -0.000486 | log fold change Tl+ flux [17] 0.021
1.12: normalised cell number ([13]; measured here: mesenchymal TEM4-18 mCherry cell survival)

O=C1[C@H](CC[C@H](O)c2ccc(F)cc2)[C@@H](c2ccc(O)cc2)N1c1ccc(F)cc1
0.307: z-score [14, 20]
inactive: inhibition [1] 2.77% | inhibition [2] 3.75% | fluorescence ratio [3] 0.95 | nuclear beta-catenin stimulation ([4]; at 10 µM) 4.5% | insulin secretion stimulation [5] 6% | viability decrease [6] 20.8% | tube area decrease [7] 19.9% | GLP1 secretion stimulation [8] 7.4% | inhibition of viability [9] 32.6% | viability decrease (inhibition) [10] 10.1% | viability decrease (inhibition) [11] 18% | inhibition [12] -1.06% | z-score [14, 19] -0.744 | remaining NAD [15] 10 nM | luciferase signal [16] 44 AU | log fold change Tl+ flux (F380Y) 0.0275 | log fold change Tl+ flux (F380Y/beta2Delta) 0.0773 | log fold change Tl+ flux [17] 0.0312
-0.4%: nuclear beta-catenin stimulation ([4]; stimulation, at 2 µM)

CC(=O)[C@H]1CC[C@H]2[C@@H]3C[C@H](C)C4=CC(=O)CC[C@]4(C)[C@H]3[C@@H](O)C[C@]12C
6580 and 6920: cell count [18, 23]
1.33: z-score [14, 20]
1.06 and 1.54: fold change [18, 22]
inactive: inhibition [1] -0.45% | inhibition [2] 0.29% | fluorescence ratio [3] 0.99 | nuclear beta-catenin stimulation ([4]; at 10 µM) 0.3% | insulin secretion stimulation [5] 0% | viability decrease [6] -48.8% | tube area decrease [7] 13.8% | GLP1 secretion stimulation [8] 0.4% | inhibition of viability [9] 14.4% | viability decrease (inhibition) [10] 11.1% | viability decrease (inhibition) [11] -5.4% | inhibition [12] -11.2% | fold change [18, 21] 0.951 and 0.798 | z-score [14, 19] 0.756 | remaining NAD [15] 10 nM | luciferase signal [16] 84 AU | log fold change Tl+ flux (F380Y) -0.0207 | log fold change Tl+ flux (F380Y/beta2Delta) -0.0669 | log fold change Tl+ flux [17] -0.019
6920 and 8680: cell count [18, 24]
-0.3%: nuclear beta-catenin stimulation ([4]; stimulation, at 2 µM)

CC(COc1ccccc1)NC(C)C(O)c1ccc(O)cc1 (centres undefined)
1.41 and 1.05: fold change [18, 22]
10000 and 8140: cell count [18, 23]
0.798: z-score [14, 20]
-1%: nuclear beta-catenin stimulation ([4]; stimulation, at 2 µM)
10800 and 9240: cell count [18, 24]
inactive: inhibition [1] -4.09% | inhibition [2] 1.81% | fluorescence ratio [3] 0.91 | nuclear beta-catenin stimulation ([4]; at 10 µM) 2.4% | insulin secretion stimulation [5] 3% | viability decrease [6] -3.4% | tube area decrease [7] 15.3% | GLP1 secretion stimulation [8] 2.4% | inhibition of viability [9] 18.7% | viability decrease (inhibition) [10] 42.3% | viability decrease (inhibition) [11] -4.6% | inhibition [12] 0.0758% | fold change [18, 21] 0.93 and 0.88 | z-score [14, 19] 0.843 | remaining NAD [15] 10 nM | luciferase signal [16] 72 AU | log fold change Tl+ flux (F380Y) -0.000146 | log fold change Tl+ flux (F380Y/beta2Delta) 0.0627 | log fold change Tl+ flux [17] -0.0341

COc1cc([C@@H]2c3cc4c(cc3[C@H](O)[C@H]3COC(=O)[C@H]23)OCO4)cc(OC)c1OC
2300 and 1910 and 1870: cell count [18, 23]
77%: nuclear beta-catenin stimulation ([4]; stimulation, at 2 µM)
inactive: inhibition [1] -0.45% | inhibition [2] 1.05% | fluorescence ratio [3] 1.03 | insulin secretion stimulation [5] 1.25% | GLP1 secretion stimulation [8] 2% | viability decrease (inhibition) [10] 49.9% | inhibition [12] 10.7% | fold change [18, 21] 1.05 and 1.04 and 0.981 | z-score [14, 19] -2.59 | remaining NAD [15] 10 nM | luciferase signal [16] 92 AU | log fold change Tl+ flux (F380Y) 0.0196 | log fold change Tl+ flux (F380Y/beta2Delta) 0.00366 | log fold change Tl+ flux [17] 0.0135
1.94: z-score [14, 20]
0.525 and 0.993 and 1.97: fold change [18, 22]
2200 and 1830 and 1900: cell count [18, 24]
active: nuclear beta-catenin stimulation ([4]; at 10 µM) 81% | viability decrease [6] 102% | tube area decrease [7] 109% | inhibition of viability [9] 73.1% | viability decrease (inhibition) [11] 64%

CC(C)C1CCC(C(=O)N[C@H](Cc2ccccc2)C(=O)O)CC1 (some centres undefined)
8810: cell count [18, 23]
inactive: inhibition [1] -0.4% | inhibition [2] 2.98% | nuclear beta-catenin stimulation ([4]; at 10 µM) -0.5% | viability decrease [6] -22.6% | tube area decrease [7] -2.3% | GLP1 secretion stimulation [8] 2.1% | inhibition of viability [9] -6.47% | viability decrease (inhibition) [10] 1% | viability decrease (inhibition) [11] -23.8% | inhibition [12] 0.904% | fold change [18, 21] 0.871 | z-score [14, 19] -0.215 and -1.18 | remaining NAD [15] 10 nM | luciferase signal [16] 80 AU | log fold change Tl+ flux (F380Y) -0.00809 | log fold change Tl+ flux (F380Y/beta2Delta) 0.0541 | log fold change Tl+ flux [17] 0.0401
0.2%: nuclear beta-catenin stimulation ([4]; stimulation, at 2 µM)
-0.618 and -0.816: z-score [14, 20]
1.37: fold change [18, 22]
10100: cell count [18, 24]
active: fluorescence ratio [3] 0.74 | insulin secretion stimulation [5] 49.4%
